Assay results reported in PubChem BioAssay AID1159580 (chemical genetic matrix, 2015).
Values joined by “and” are separate entries in the source; they are usually repeats but may differ in a detail not shown here. Equal entries are not always repeated. Hit rate of the full screen: of about 5,500 compounds, about 2,000 (36%) were called active. About 18% were inconclusive and are not listed. Rule as the data show it: active = normalized growth mostly below about 0.91 (no sharp cut-off); inconclusive = no clear call, values can overlap the other calls; inactive = mostly above about 0.92. Some of the results follow.

Experiment: chemical genetic growth profiling, strain panel (AID 1159580);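 also: tested at 20 µM; growth read once vehicle control cultures reached saturation at 30 °C; 1 = growth at the plate median or of vehicle wells; lower values mean less growth of the strain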
Details: S. cerevisiae deletion strains, growth OD

Measured: normalized growth

CNCCCN1c2ccccc2CCc2ccccc21
inactive: locus YAL013W, strain DEP1, active compounds read low 0.993 | locus YAL021C, strain ccr4, active compounds read low 1 | locus YAL026C, strain drs2, active compounds read low 0.985 | locus YAL030W, strain snc1, active compounds read low 1.03 | locus YAL040C, strain CLN3, active compounds read low 1 | locus YBL061C, strain skt5, active compounds read low 1.02 | locus YBR009C, strain hhf1, active compounds read low 0.972 | locus YBR021W, strain FUR4, active compounds read low 1 | locus YBR023C, strain chs3, active compounds read low 1.02 | locus YBR171W, strain sec66, active compounds read low 1.03 | locus YBR229C, strain ROT2, active compounds read low 1.01 | locus YBR231C, strain swc5, active compounds read low 1.02 | locus YBR279W, strain paf1, active compounds read low 0.996 | locus YCL011C, strain gbp2, active compounds read low 0.994 | locus YCL016C, strain dcc1, active compounds read low 0.988 | locus YCL029C, strain bik1, active compounds read low 1 | locus YCL061C, strain MRC1 (second series), active compounds read low 0.994 | locus YCL061C, strain MRC1, active compounds read low 1.04 | locus YCL069W, strain vba3, active compounds read low 1.02 | locus YCR088W, strain abp1, active compounds read low 1.02 | locus YDL005C, strain med2, active compounds read low 1.03 | locus YDL035C, strain GPR1, active compounds read low 1.02 | locus YDL040C, strain nat1, active compounds read low 1.02 | locus YDL074C, strain BRE1, active compounds read low 1 | locus YDL101C, strain DUN1, active compounds read low 1 | locus YDL134C, strain PPH21, active compounds read low 1.02 | locus YDL185W, strain tfp1, active compounds read low 1 | locus YDL192W, strain arf1, active compounds read low 0.997 | locus YDR001C, strain nth1, active compounds read low 1.02 | locus YDR069C, strain doa4, active compounds read low 1.05 | locus YDR101C, strain arx1, active compounds read low 1.01 | locus YDR137W, strain rgp1, active compounds read low 1.1 | locus YDR150W, strain NUM1, active compounds read low 1.01 | locus YDR159W, strain sac3, active compounds read low 0.987 | locus YDR162C, strain NBP2, active compounds read low 1.02 | locus YDR195W, strain ref2 1.07 | locus YDR297W, strain sur2, active compounds read low 1.03 | locus YDR318W, strain mcm21, active compounds read low 0.993 | locus YDR334W, strain swr1, active compounds read low 1.01 | locus YDR335W, strain msn5, active compounds read low 1.02 | locus YDR363W, strain ESC2, active compounds read low 0.997 | locus YDR388W, active compounds read low 0.992 | locus YDR392W, strain spt3, active compounds read low 0.91 | locus YDR502C, strain sam2, active compounds read low 1.01 | locus YEL003W, strain gim4, active compounds read low 1.02 | locus YEL037C, strain rad23, active compounds read low 1.01 | locus YEL061C, strain CIN8 (second series), active compounds read low 1.01 | locus YEL061C, strain CIN8, active compounds read low 1.01 | locus YER002W, strain NOP16, active compounds read low 0.983 | locus YER015W, strain faa2, active compounds read low 1.01 | locus YER016W, strain bim1, active compounds read low 0.991 | locus YER110C, active compounds read low 0.999 | locus YER111C, strain swi4, active compounds read low 1.01 | locus YER155C, strain BEM2 (second series), active compounds read low 1.05 | locus YER155C, strain BEM2, active compounds read low 1.01 | locus YER167W, strain BCK2, active compounds read low 1.01 | locus YFR010W, strain ubp6, active compounds read low 1.01 | locus YGL078C, strain dbp3, active compounds read low 0.994 | locus YGL086W, strain mad1, active compounds read low 0.991 | locus YGL167C, strain pmr1, active compounds read low 1.02 | locus YGL173C, strain kem1, active compounds read low 1.02 | locus YGL227W, strain vid30, active compounds read low 1.01 | locus YGL240W, strain doc1, active compounds read low 1.06 | locus YGL248W, strain PDE1, active compounds read low 0.992 | locus YGL253W, strain hxk2, active compounds read low 0.996 | locus YGR135W, strain pre9, active compounds read low 0.986 | locus YGR252W, strain gcn5, active compounds read low 0.94 | locus YHR013C, strain ard1, active compounds read low 0.984 | locus YHR027C, strain rpn1, active compounds read low 0.999 | locus YHR030C, strain SLT2, active compounds read low 1.01 and 1.02 | locus YHR079C, strain IRE1 (second series), active compounds read low 1 | locus YHR079C, strain IRE1, active compounds read low 1.01 | locus YHR094C, strain hxt1, active compounds read low 0.995 | locus YHR129C, strain ARP1, active compounds read low 1.01 | locus YHR142W, strain chs7, active compounds read low 0.993 | locus YHR200W, strain rpn10, active compounds read low 1.01 | locus YIL066C, strain RNR3, active compounds read low 1.01 | locus YIL073C, strain SPO22, active compounds read low 0.964 | locus YIL125W, strain kgd1, active compounds read low 1 | locus YIR030C, strain dcg1, active compounds read low 0.999 | locus YJL092W, strain hpr5, active compounds read low 1.01 | locus YJL095W, strain BCK1 (second series), active compounds read low 1.01 | locus YJL095W, strain BCK1, active compounds read low 0.979 and 1.02 | locus YJL115W, strain asf1, active compounds read low 0.999 | locus YJL129C, strain trk1, active compounds read low 1.04 | locus YJL134W, strain LCB3, active compounds read low 1 | locus YJL154C, strain vps35, active compounds read low 1.01 | locus YJL164C, strain tpk1, active compounds read low 0.984 | locus YJL166W, strain qcr8, active compounds read low 1.06 | locus YJL168C, strain set2, active compounds read low 1 | locus YJL187C, strain SWE1 (second series), active compounds read low 0.998 | locus YJR043C, strain POL32, active compounds read low 1.01 | locus YJR066W, strain TOR1, active compounds read low 0.98 | locus YJR075W, strain HOC1, active compounds read low 0.968
